About 17,000 (5.5%) of roughly 310,000 compounds were called active. Not shown: some 11% with an inconclusive outcome. The full list was thinned out, with actives kept by preference. Values without a mark were called inactive. The call rests on the fitted dose curve; in most records, active means well fitted inhibition curve with a large enough effect; inconclusive means small, poorly fitted or top-dose-only effect, or effect the other way; inactive means no such curve, though single readings can be large or run the other way.
On the % scale 0 is the no-effect control and ±100 the full control effect; potency means the concentration at half of the fitted maximal effect.

Chain of Nuclear receptor ROR-gamma (Mus musculus) (P51450 whole entry, looked up, the tested form may be a part): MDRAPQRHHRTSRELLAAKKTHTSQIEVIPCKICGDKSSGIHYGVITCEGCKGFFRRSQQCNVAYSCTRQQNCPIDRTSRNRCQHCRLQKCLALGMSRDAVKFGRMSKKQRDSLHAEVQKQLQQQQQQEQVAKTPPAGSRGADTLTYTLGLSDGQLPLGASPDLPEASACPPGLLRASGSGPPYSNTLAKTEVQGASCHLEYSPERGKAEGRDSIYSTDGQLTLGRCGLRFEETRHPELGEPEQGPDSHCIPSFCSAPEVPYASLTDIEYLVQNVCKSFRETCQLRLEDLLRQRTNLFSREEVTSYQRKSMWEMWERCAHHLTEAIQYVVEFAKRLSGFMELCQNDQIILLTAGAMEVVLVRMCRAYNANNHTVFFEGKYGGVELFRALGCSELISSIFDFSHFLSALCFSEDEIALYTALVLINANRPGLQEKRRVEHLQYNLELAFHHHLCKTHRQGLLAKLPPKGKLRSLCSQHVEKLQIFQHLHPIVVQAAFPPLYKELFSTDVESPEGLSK

In the assay the target is Nuclear receptor ROR-gamma (Mus musculus) (UniProt P51450). Kind of assay: qHTS for inhibitors of ROR gamma transcriptional activity. Further: nearly all actives have a fitted effect of over 60% in size. Particulars: Drosophila S2 Gal4-RORgamma UAS-luciferase reporter, 20 h; series mostly up to 53.6 µM; activity change, negative = inhibition: at the top concentration. In short, it runs like this:
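Compounds are pin-transferred onto Drosophila Schneider cells expressing a copper-inducible Gal4–ROR gamma transactivation domain fusion. After 1 hr, copper sulfate is added to 700 uM final; luciferase is read 20 hr later.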
(Quantitative high-throughput screening tests each substance at several concentrations.)
Take `O=C1CN(C(=O)c2ccccc2F)C(c2ccc(F)cc2)c2cc(F)ccc2N1` (stereo not drawn): the “activity change, negative = inhibition” value was 24.6%.

As for `Cn1c(=O)c2c(nc(NCCc3ccccc3)n2Cc2ccccc2)n(C)c1=O`, the Potency is 11.2 µM (active). Turning to `Cc1ccccc1NC(=O)Nc1ccccc1N1CCCCC1`, the “activity change, negative = inhibition” value is -4.44%. Still for that read-out and setting: the figure for `COc1ccc(CN2CCn3ncc(C(=O)Nc4ccc(Cl)cc4Cl)c3C2=O)cc1` is -17.8%. On to `COc1ccc(CNC(=O)COc2cccnc2[N+](=O)[O-])cc1`, for which the “activity change, negative = inhibition” value was 22.2%.

On to `Cc1cccc(-n2cc(CN3CCN(C(=O)c4ncn[nH]4)CC3)c(-c3cccc(F)c3)n2)c1`, for which the “activity change, negative = inhibition” value was 0.467%. Still for that read-out and setting: the figure for `Cc1nc2ccccc2n1CC(=O)N/N=C/c1cccs1` is -16.8%.

For `CC(C)OCCCNC(=O)CN1C(=O)/C(=C/c2ccccc2F)Oc2ccccc21`, the “activity change, negative = inhibition” value is -0.186%.

Turning to `O=S1(=O)N=C(N(CCO)/N=C/c2ccccc2F)c2ccccc21`, the “activity change, negative = inhibition” value is -1.86%. The same measure, in the same setting: the figure for `CCOc1ccc(S(=O)(=O)Nc2nc3cc(OC)ccc3s2)cc1` is 2.49%; for `COc1ccc(NC(=S)NCCN2CCC(C)CC2)cc1` it is 2.43%. Take `COc1cc2cc(CN(CCN3CCCC3)C(=O)Nc3ccccc3Cl)c(=O)[nH]c2cc1OC`: the “activity change, negative = inhibition” value was -28.4%.

In the case of `Cc1ccsc1C(=O)OCC(=O)c1cc(C)n(CC2CCCO2)c1C` (stereo not drawn), the Potency was 3.98 µM (active).

For the compound `O=C1c2cccc3c([N+](=O)[O-])ccc(c23)C(=O)N1CC1CCCO1` (stereo not drawn), the Potency was 15.8 µM (active).

As to `Cc1cc(C)c2nc(SCC(=O)N(C)C3CCS(=O)(=O)C3)cc(C)c2c1` (stereo not drawn), the “activity change, negative = inhibition” value was -1.99%. Still for that read-out and setting: the figure for `CCCC[C@H]1COCCS(=O)(=O)N1Cc1cccc(Cl)c1` is 2.35%; for `C[C@H](NC(=O)C1CC(=O)N(c2ccc3c(c2)OCCO3)C1)C(=O)N1CCC(C(=O)O)CC1` (stereo partly drawn) it is -3.96%; for `Cc1ccc(CS(=O)Cc2ccc(C(=O)N3CCOCC3)o2)cc1` (stereo not drawn) it is 8.91%. `COc1ccccc1C(=O)NC(=S)Nc1ccccc1N1CCCCC1`: the Potency is 3.98 µM (active). As for `C=CCOc1ccc(/C=C2/C(=O)ON=C2C)cc1OCC`, the “activity change, negative = inhibition” value is 17%. Take `O=C(Cc1cccs1)Nc1ccc([N+](=O)[O-])cc1`: the “activity change, negative = inhibition” value is -3.22%. For the compound `CCC1(CC)Cc2ccccc2-c2nc(CCl)[nH]c(=O)c21`, the Potency is 11.2 µM (active).

As to `CCCCN1C(=O)C(C)=C(C)C1OCCc1ccc(OC)c(OC)c1` (stereo not drawn), the “activity change, negative = inhibition” value was 31.1%. With `Oc1ccccc1/C=N/n1c(-c2cccs2)n[nH]c1=S`, the Potency was 10 µM (active).

Regarding `CCOc1ccccc1/C=N/Nc1nc2ccccc2o1`, the Potency is 6.31 µM (active).

As to `Cc1ccc(OCc2cc(C(=O)N(C)CCc3ccccc3)no2)cc1C`, the “activity change, negative = inhibition” value is -4.2%. Still for that read-out and setting: the figure for `CCCCC(=O)Nc1cc(C)c2c(=O)oc3ccccc3c2n1` is 3.53%; for `OCC1(CCOc2ccccc2)CCN(Cc2cn[nH]c2-c2ccccc2)CC1` it is 18.3%; for `CCSc1nc(O)c(C(c2cccc(OC)c2)c2c(O)nc(SCC)[nH]c2=O)c(=O)[nH]1` it is -12.8%. Turning to `CC1(C)CC(=O)C=C(Nc2ccccc2)C1`, the “activity change, negative = inhibition” value is 14.2%. Regarding `CNC(=O)c1ccsc1NC(=O)c1ccc(S(=O)(=O)N2CCOCC2)cc1`, the “activity change, negative = inhibition” value was 34.6%.

For `COc1ccc(-n2nc3c(N4CCC(C(=O)NCc5ccccc5)CC4)nnc(C)c3c2C)cc1`, the “activity change, negative = inhibition” value is -18.6%. In the case of `COc1cc(C(=O)NCc2nnc(SCC(=O)c3ccc(Cl)cc3)o2)cc(OC)c1OC`, the “activity change, negative = inhibition” value was -4.63%. The same measure, in the same setting: the result for `Nc1nc(Nc2ccccc2F)nc(NC2CCCCC2)c1[N+](=O)[O-]` reads 16.6%. With `O=C(Nc1nc2ccccc2s1)c1ccc2c(c1)OCO2`, the Potency is 7.94 µM (active). Consider `CCOC(=O)c1cnc(Nc2nc3ccccc3o2)nc1CSC(=S)N1CCCCC1`, for which the Potency is 0.447 µM (active). For `O=C(CN(C(=O)c1csnn1)c1cccc(Cl)c1)NC1CCCC1`, the “activity change, negative = inhibition” value was 0.687%.

For the compound `CCOC(=O)c1c(NC(=S)Nc2ccccc2C)sc2c1CCC2`, the Potency was 3.55 µM (active). `CCc1ccc(NC(=O)CN2CCC(C(=O)c3ccc(OC)cc3)CC2)cc1`: the “activity change, negative = inhibition” value is -0.195%.

As to `O=C1CSC(=S)N1c1ccc(O)cc1`, the Potency was 12.6 µM (active).

For the compound `O=C(Cc1ccccc1)N1CCN(S(=O)(=O)c2ccc([N+](=O)[O-])cc2)CC1`, the “activity change, negative = inhibition” value is 29.6%. As to `Cc1nnsc1C(=O)N/N=C/c1cccc(C(F)(F)F)c1`, the “activity change, negative = inhibition” value is 22.6%. Still for that read-out and setting: the figure for `Cc1ccc2nc(SCC(=O)NC3CCCC3)[nH]c2c1` is 4.15%; for `O=C(NCc1cccnc1)C12CC3CC(CC(C3)C1)C2` it is 0.141%.

As for `CCOC(=O)N1CCN(C(=O)c2ccc3c(=O)n(CCc4ccc(OC)c(OC)c4)c(=O)[nH]c3c2)CC1`, the “activity change, negative = inhibition” value is 23.1%. With `CCCOc1ccc(Cc2c(O)nc(N)[nH]c2=O)cc1C`, the “activity change, negative = inhibition” value was 1.22%.

Turning to `COc1ccc(-c2cc(=O)oc3cc(OC(C)C(=O)Nc4ccc(CN5CCOCC5)cc4)ccc23)cc1` (stereo not drawn), the “activity change, negative = inhibition” value was 37.1%. For the compound `COc1ccc2c(C)c(CCC(=O)NC3CC3)c(=O)oc2c1C`, the “activity change, negative = inhibition” value is 7.24%. The same measure, in the same setting: the result for `CCOc1ccc(N/C(N)=N/c2nc(C)c(C)c(=O)[nH]2)cc1` reads 0.457%; that for `Cc1ccn(CCC(=O)N2c3ccccc3CC2C)n1` (stereo not drawn), -3.48%. Same read-out and setting: the result for `COc1cc([N+](=O)[O-])cc([N+](=O)[O-])c1NC(=O)N1CCOCC1` reads -23.8%. `COc1ccccc1/C=C/C(=O)NC(=S)N1CCOCC1`: the Potency is 7.08 µM (active).

`COc1ccccc1CNS(=O)(=O)c1ccc2c(c1)NC(=O)CS2`: the “activity change, negative = inhibition” value was 14%.

These data come from PubChem BioAssay AID2551 (National Center for Advancing Translational Sciences (NCATS), 2010).
